# Measurements from the supplement of paper PMC8728848.
# Only a selection was taken, and the strongest signals are over-represented in it overall.
# B1: Mg3lysM (Mycosphaerella graminicola) (protein)
# chain: APQNPPTSCSAAPQPTGTGSPGTVCGSTTFTNYTVKAGDTLGAIAKQYNSGVCDIAKVNGIDNPDYIKPDQVLSIPANCVTPDNTSCVKPVPVITNTCVLGVGSTYTVKSGDSFSAIATSFNITLASLEARNPQIPNYDLIFPGQVINTPLCPNSVCDSIGTYVIESGDIFYNLAQSNNVTVGQLESLNVNVNVTDIHPGDIIILPHNCHNITASA
# Tests used:
# Assay in all cases: glycan array binding signal (z-score within array); higher = stronger binding
# Conditions in all cases: glycan notation: IUPAC condensed, linker removed
# [1] = biological target: Fuc(a1-2)Gal
# Procedure, shortened: (§1)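 The Consortium for Functional Glycomics database supplied 3228 glycan arrays, of which those lacking an available protein sequence were dropped. The binding signal, a within-array Z-score, was averaged across arrays of the same protein sequence and across linkers. Negative scores can be read as non-binding.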
# [2] = biological target: Fuc(a1-2)Gal(b1-3)GlcNAc(b1-3)Gal(b1-4)Glc
# Procedure, shortened: as §1
# [3] = biological target: Fuc(a1-2)Gal(b1-3)GlcNAc(b1-3)[Fuc(a1-2)Gal(b1-3)GlcNAc(b1-6)]GalNAc
# Procedure, shortened: as §1
# [4] = biological target: Fuc(a1-2)Gal(b1-4)GlcNAc
# Procedure, shortened: as §1
# [5] = biological target: Fuc(a1-2)Gal(b1-4)GlcNAc(b1-6)GalNAc
# Procedure, shortened: as §1
# [6] = biological target: Fuc(a1-2)Gal6S(b1-3)GlcNAc6S
# Procedure, shortened: as §1
# [7] = biological target: Fuc(a1-2)Gal6S(b1-4)Glc6S
# Procedure, shortened: as §1
# [8] = biological target: Fuc(a1-2)[Gal(a1-3)]Gal(b1-3)GlcNAc(b1-2)Man(a1-3)[Fuc(a1-2)[Gal(a1-3)]Gal(b1-3)GlcNAc(b1-2)Man(a1-6)]Man(b1-4)GlcNAc(b1-4)[Fuc(a1-6)]GlcNAc
# Procedure, shortened: as §1
# [9] = biological target: Fuc(a1-2)[Gal(a1-3)]Gal(b1-4)GlcNAc(b1-3)GalNAc
# Procedure, shortened: as §1
# [10] = biological target: Fuc(a1-2)[GalNAc(a1-3)]Gal(b1-4)Glc
# Procedure, shortened: as §1
# [11] = biological target: Fuc(a1-2)[GalNAc(a1-3)]Gal(b1-4)GlcNAc(b1-2)Man(a1-3)[Fuc(a1-2)[GalNAc(a1-3)]Gal(b1-4)GlcNAc(b1-2)Man(a1-6)]Man(b1-4)GlcNAc(b1-4)[Fuc(a1-6)]GlcNAc
# Procedure, shortened: as §1
# [12] = biological target: Fuc(a1-3)[Gal(b1-4)]GlcNAc6S
# Procedure, shortened: as §1
# [13] = biological target: Fuc(a1-3)[Gal3S(b1-4)]Glc
# Procedure, shortened: as §1
# [14] = biological target: Gal(a1-3)Gal(b1-4)GlcNAc(b1-2)Man(a1-3)[Gal(a1-3)Gal(b1-4)GlcNAc(b1-2)Man(a1-6)]Man(b1-4)GlcNAc(b1-4)GlcNAc
# Procedure, shortened: as §1
# [15] = biological target: Gal(b1-3)GalNAc(b1-3)Gal
# Procedure, shortened: as §1
# [16] = biological target: Gal(b1-3)GlcNAc(a1-6)Gal(b1-4)GlcNAc
# Procedure, shortened: as §1
# [17] = biological target: Gal(b1-3)GlcNAc(b1-2)Man
# Procedure, shortened: as §1
# [18] = biological target: Gal(b1-3)GlcNAc(b1-3)Gal(b1-4)Glc
# Procedure, shortened: as §1
# [19] = biological target: Gal(b1-3)GlcNAc(b1-3)Gal(b1-4)GlcNAc(b1-2)[Gal(b1-3)GlcNAc(b1-3)Gal(b1-4)GlcNAc(b1-6)]Man(a1-6)[Gal(b1-3)GlcNAc(b1-3)Gal(b1-4)GlcNAc(b1-2)Man(a1-3)]Man(b1-4)GlcNAc(b1-4)[Fuc(a1-6)]GlcNAc
# Procedure, shortened: as §1
# [20] = biological target: Gal(b1-3)GlcNAc(b1-3)Gal(b1-4)GlcNAc(b1-3)Gal(b1-4)GlcNAc(b1-2)[Gal(b1-3)GlcNAc(b1-3)Gal(b1-4)GlcNAc(b1-3)Gal(b1-4)GlcNAc(b1-6)]Man(a1-6)[Gal(b1-3)GlcNAc(b1-3)Gal(b1-4)GlcNAc(b1-3)Gal(b1-4)GlcNAc(b1-2)Man(a1-3)]Man(b1-4)GlcNAc(b1-4)[Fuc(a1-6)]GlcNAc
# Procedure, shortened: as §1
# [21] = biological target: Gal(b1-3)GlcNAc(b1-3)Gal(b1-4)[Fuc(a1-3)]GlcNAc
# Procedure, shortened: as §1
# [22] = biological target: Gal(b1-4)GlcNAc(b1-2)Man
# Procedure, shortened: as §1
# [23] = biological target: Gal(b1-4)GlcNAc(b1-3)Gal(b1-4)GlcNAc(b1-3)Gal(b1-4)GlcNAc(b1-2)Man(a1-3)[Gal(b1-4)GlcNAc(b1-3)Gal(b1-4)GlcNAc(b1-3)Gal(b1-4)GlcNAc(b1-2)Man(a1-6)]Man(b1-4)GlcNAc(b1-4)[Fuc(a1-6)]GlcNAc
# Procedure, shortened: as §1
# [24] = biological target: Gal(b1-4)GlcNAc(b1-3)Gal(b1-4)GlcNAc(b1-3)Gal(b1-4)GlcNAc(b1-3)Gal(b1-4)GlcNAc(b1-3)Gal(b1-4)GlcNAc(b1-2)[Gal(b1-4)GlcNAc(b1-3)Gal(b1-4)GlcNAc(b1-3)Gal(b1-4)GlcNAc(b1-3)Gal(b1-4)GlcNAc(b1-3)Gal(b1-4)GlcNAc(b1-6)]Man(a1-6)[Gal(b1-4)GlcNAc(b1-3)Gal(b1-4)GlcNAc(b1-3)Gal(b1-4)GlcNAc(b1-3)Gal(b1-4)GlcNAc(b1-3)Gal(b1-4)GlcNAc(b1-2)Man(a1-3)]Man(b1-4)GlcNAc(b1-4)[Fuc(a1-6)]GlcNAc
# Procedure, shortened: as §1
# [25] = biological target: Gal(b1-4)GlcNAc(b1-3)Gal(b1-4)GlcNAc(b1-6)[Gal(b1-3)]GalNAc
# Procedure, shortened: as §1
# [26] = biological target: Gal3S(b1-4)Glc6S
# Procedure, shortened: as §1
# [27] = biological target: Gal6S(b1-4)Glc
# Procedure, shortened: as §1
# [28] = biological target: GalNAc(b1-3)Gal(a1-6)Gal(b1-4)Glc
# Procedure, shortened: as §1
# [29] = biological target: GlcNAc(a1-6)Gal(b1-4)GlcNAc
# Procedure, shortened: as §1
# [30] = biological target: GlcNAc(b1-2)[GlcNAc(b1-4)]Man(a1-3)[GlcNAc(b1-4)][GlcNAc(b1-2)[GlcNAc(b1-6)]Man(a1-6)]Man(b1-4)GlcNAc(b1-4)[Fuc(a1-6)]GlcNAc
# Procedure, shortened: as §1
# [31] = biological target: GlcNAc(b1-3)Fuc
# Procedure, shortened: as §1
# [32] = biological target: GlcNAc(b1-3)Gal(b1-4)GlcNAc(b1-2)Man(a1-3)[GlcNAc(b1-3)Gal(b1-4)GlcNAc(b1-2)Man(a1-6)]Man(b1-4)GlcNAc(b1-4)GlcNAc
# Procedure, shortened: as §1
# [33] = biological target: GlcNAc(b1-3)Gal(b1-4)GlcNAc(b1-3)Gal(b1-4)GlcNAc(b1-3)Gal(b1-4)GlcNAc(b1-3)Gal(b1-4)GlcNAc(b1-2)Man(a1-3)[GlcNAc(b1-3)Gal(b1-4)GlcNAc(b1-3)Gal(b1-4)GlcNAc(b1-3)Gal(b1-4)GlcNAc(b1-3)Gal(b1-4)GlcNAc(b1-2)Man(a1-6)]Man(b1-4)GlcNAc(b1-4)GlcNAc
# Procedure, shortened: as §1
# [34] = biological target: GlcNAc(b1-4)GlcNAc(b1-4)GlcNAc
# Procedure, shortened: as §1
# [35] = biological target: GlcNAc(b1-4)GlcNAc(b1-4)GlcNAc(b1-4)GlcNAc(b1-4)GlcNAc
# Procedure, shortened: as §1
# [36] = biological target: GlcNAc(b1-4)GlcNAc(b1-4)GlcNAc(b1-4)GlcNAc(b1-4)GlcNAc(b1-4)GlcNAc
# Procedure, shortened: as §1
# [37] = biological target: Kdn(a2-3)Gal(b1-3)GalNAc
# Procedure, shortened: as §1
# [38] = biological target: Man(b1-4)GlcNAc
# Procedure, shortened: as §1
# [39] = biological target: Neu5Ac(a2-3)Gal(b1-3)GlcNAc6S
# Procedure, shortened: as §1
# [40] = biological target: Neu5Ac(a2-3)Gal(b1-3)[Neu5Ac(a2-6)]GlcNAc(b1-3)[Fuc(a1-3)[Gal(b1-4)]GlcNAc(b1-6)]Gal(b1-4)Glc
# Procedure, shortened: as §1
# [41] = biological target: Neu5Ac(a2-3)Gal(b1-4)GlcNAc(b1-2)Man(a1-3)[Neu5Ac(a2-6)Gal(b1-4)GlcNAc(b1-2)Man(a1-6)]Man(b1-4)GlcNAc(b1-4)GlcNAc
# Procedure, shortened: as §1
# [42] = biological target: Neu5Ac(a2-3)Gal(b1-4)GlcNAc(b1-3)Gal(b1-4)GlcNAc(b1-3)Gal(b1-4)GlcNAc
# Procedure, shortened: as §1
# [43] = biological target: Neu5Ac(a2-3)Gal(b1-4)GlcNAc(b1-3)Gal(b1-4)GlcNAc(b1-3)[Neu5Ac(a2-3)Gal(b1-4)GlcNAc(b1-3)Gal(b1-4)GlcNAc(b1-6)]GalNAc
# Procedure, shortened: as §1
# [44] = biological target: Neu5Ac(a2-3)Gal(b1-4)GlcNAc(b1-6)[Gal(b1-3)]GalNAc
# Procedure, shortened: as §1
# [45] = biological target: Neu5Ac(a2-3)Gal6S(b1-4)[Fuc(a1-3)]GlcNAc
# Procedure, shortened: as §1
# [46] = biological target: Neu5Ac(a2-6)Gal(b1-4)GlcNAc(b1-3)Gal(b1-4)GlcNAc(b1-6)[Gal(b1-3)]GalNAc
# Procedure, shortened: as §1
# [47] = biological target: Neu5Ac(a2-8)Neu5Gc(a2-3)Gal(b1-4)GlcNAc
# Procedure, shortened: as §1
binder,measurement,setting,value
B1,glycan array binding signal (z-score),[1],-0.076
same,glycan array binding signal (z-score),[2],-0.042
same,glycan array binding signal (z-score),[3],0.259
same,glycan array binding signal (z-score),[4],-0.021
same,glycan array binding signal (z-score),[5],-0.086
same,glycan array binding signal (z-score),[6],-0.089
same,glycan array binding signal (z-score),[7],-0.1
same,glycan array binding signal (z-score),[8],-0.127
same,glycan array binding signal (z-score),[9],-0.118
same,glycan array binding signal (z-score),[10],-0.072
same,glycan array binding signal (z-score),[11],0.01
same,glycan array binding signal (z-score),[12],0.023
same,glycan array binding signal (z-score),[13],-0.089
same,glycan array binding signal (z-score),[14],-0.058
same,glycan array binding signal (z-score),[15],0.131
same,glycan array binding signal (z-score),[16],-0.12
same,glycan array binding signal (z-score),[17],-0.123
same,glycan array binding signal (z-score),[18],-0.065
same,glycan array binding signal (z-score),[19],0.063
same,glycan array binding signal (z-score),[20],0.15
same,glycan array binding signal (z-score),[21],-0.157
same,glycan array binding signal (z-score),[22],-0.039
same,glycan array binding signal (z-score),[23],-0.107
same,glycan array binding signal (z-score),[24],0.14
same,glycan array binding signal (z-score),[25],-0.078
same,glycan array binding signal (z-score),[26],-0.101
same,glycan array binding signal (z-score),[27],-0.027
same,glycan array binding signal (z-score),[28],-0.127
same,glycan array binding signal (z-score),[29],-0.108
same,glycan array binding signal (z-score),[30],-0.113
same,glycan array binding signal (z-score),[31],0.041
same,glycan array binding signal (z-score),[32],-0.109
same,glycan array binding signal (z-score),[33],-0.191
same,glycan array binding signal (z-score),[34],3.96
same,glycan array binding signal (z-score),[35],19.9
same,glycan array binding signal (z-score),[36],13.5
same,glycan array binding signal (z-score),[37],0.259
same,glycan array binding signal (z-score),[38],0.12
same,glycan array binding signal (z-score),[39],-0.154
same,glycan array binding signal (z-score),[40],0.077
same,glycan array binding signal (z-score),[41],-0.088
same,glycan array binding signal (z-score),[42],-0.099
same,glycan array binding signal (z-score),[43],0.153
same,glycan array binding signal (z-score),[44],-0.065
same,glycan array binding signal (z-score),[45],-0.14
same,glycan array binding signal (z-score),[46],0.12
same,glycan array binding signal (z-score),[47],0.137
